HDAC3 inhib: human HDAC3 inhibition; AID 2718; hit rate 0.15% among 320,000; inhibition, % at 8.3 µM; O15379; recombinant HDAC3, fluorogenic peptide/trypsin coupled, fluorescence; in the data active = inhibition above about 26%, passing the limit was not always enough; inconclusive = no clear call, values can overlap the other calls
HIF activator: HIF pathway transcriptional activation. U2OS HRE-luciferase reporter, luminescence; normalized: DMSO 0%, desferrioxamine 100%. activation, % at 7.5 µM (by protocol). hit rate 0.32% among 300,000;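 active = mean activation of at least 10% of the iron chelator positive control signal, with at least half of replicates also reaching 10%; inconclusive = mean and replicate majority disagree about reaching 10%; inactive = mean and most replicates under 10%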
Yeast superoxide: yeast age-related superoxide inhibition as caloric restriction mimetic; S. cerevisiae aged cells, superoxide DHE fluorescence; hits give low values; AID 2690; hit rate 0.18% among 330,000; superoxide response (% of plate mean), % at 10 µM;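 active = superoxide response under a set limit, about three screen SD below normal, cut at about 65% in these data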;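 also: yeast aged for seven days with compound at 30 °C before DHE staining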
LANA-H2B inh: blocks KSHV LANA binding to histone H2A/H2B | hit rate 0.6% among 320,000 | cell-free LANA-H2A/H2B peptide, fluorescence polarization | inhibition, % (concentration not given with the values); in the data active = inhibition mostly above about 10%, no sharp cut-off; inactive = mostly below about 6.7%
Large screens that a line does not name were inactive; ! = repeats disagree. Compounds with a hit are over-represented: about 1.2% of the library has one in this group of screens.

COc1ccccc1-c1ccc(=O)n(CC(=O)NCc2cccs2)n1	none
COc1ccc(N2C(=NC(=O)CCC3CCCC3)SC3CS(=O)(=O)CC32)cc1 (stereo unspecified)	HIF activator 70.8
COC(=O)c1[nH]c(=O)c2ccccc2c1O	LANA-H2B inh 23
C[C@H](NC(=O)[C@H](Cc1ccccc1)NC(=O)c1cc2cc(Cl)ccc2n1C)C(=O)O	none
O=c1oc2ccccc2nc1/C=C(\O)c1ccccc1	none
COc1ccccc1[C@@]1(C)ON(c2ccccc2C(F)(F)F)C1=O	none (no result: HIF activator)
Cn1cccc1/C=N/n1c(-c2ccc(C(C)(C)C)cc2)n[nH]c1=S	HDAC3 inhib 29
Oc1c(C=Nc2ccccc2Cl)[nH]c2ccccc12	none
O=C(N/N=C/c1cccc(C(F)(F)F)c1)c1ccc(O)cc1	Yeast superoxide 63.3
COc1ccc(N2CCN(C(=O)C3CCCN(S(=O)(=O)c4ccc(C)cc4)C3)CC2)cc1 (stereo unspecified)	LANA-H2B inh 25.7
COc1cccc(/C=N/NC(=O)c2c(C)nc3ccc(Br)cn23)c1O	HIF activator 31.5
c1ccc(Nc2ccccc2)cc1	none
COc1ccc(-n2c(=S)[nH]c3cc(C(=O)Nc4ccc(OC)c(OC)c4)ccc3c2=O)cc1	LANA-H2B inh 125.7
O=Cc1cc(N=Nc2ccccc2Cl)ccc1O	HIF activator 17
CC(C)COc1cccc(C(=O)NNC(=O)C2COc3ccccc3O2)c1 (stereo unspecified)	HIF activator 25.5
NC(=O)NC(=O)CC1S/C(=N/N=C/c2ccccc2)NC1=O (stereo unspecified)	none
O=C(c1cccs1)n1nc(-c2ccco2)nc1SCc1ccccc1	HDAC3 inhib 65
O=C(Nc1ncccc1O)c1ccc2c(c1)OCO2	HDAC3 inhib 86, HIF activator 9.7
CCc1noc(C)c1C(=O)NCCN1C(=O)S/C(=C\c2ccc(OC)cc2)C1=O	none
COc1ccc(NC(=O)CSc2nc3sc(C)cc3c(=O)n2C)c(OC)c1	LANA-H2B inh 15.6
O=S(=O)(NCCCCCNS(=O)(=O)c1ccccc1)c1ccccc1	LANA-H2B inh 16!
COc1ccc(NC2CCCN(C(=O)CCN3CCCC3=O)C2)cc1 (stereo unspecified)	none
CCOC(=O)C1CCCN(C(=O)c2ccc3oc(CCc4ccccc4)nc3c2)C1 (stereo unspecified)	HIF activator 62.5
COc1ccc(NC2CCCN(C(=O)CCN3Cc4ccccc4C3=O)C2)cc1 (stereo unspecified)	LANA-H2B inh 21
CC(NC(=O)c1c(Cl)cnn1C)C1CCCO1 (stereo unspecified)	none
O=C(CN1C(=O)c2ccccc2C1=O)OCC(=O)N1CCCCC1	none (no result: HIF activator)
C=CCN(CC=C)C(=O)C1CCN(S(=O)(=O)c2ccc(N3CCCC3=O)cc2)CC1	LANA-H2B inh 14.5
CC(C)(C)OC(=O)NCCCC[C@H](NC(=O)c1[nH]cnc1C(=O)Nc1ccccc1)C(=O)OC(C)(C)C	HDAC3 inhib 37
CC1CCc2onc(C(=O)NCc3ccco3)c2C1 (stereo unspecified)	LANA-H2B inh active
CN(C)c1nc(-c2ccccc2)c2cnn(Cc3ccccc3)c2n1	none
CC(C)C[C@H](NC(=O)c1nc[nH]c1C(=O)NCC(=O)OCc1ccccc1)C(=O)OCc1ccccc1	HDAC3 inhib 28
CCCOc1ccc(-c2c(=O)n(OCC(=O)OCC)c3ccccc3[n+]2[O-])cc1	HDAC3 inhib 33.6
COc1cccc(/C=N/NC(=O)CSc2ccccc2C)c1O	HIF activator 12.1 (no result: HDAC3 inhib, LANA-H2B inh)
O=C1c2ccccc2C(=O)N1CSc1nnc(Nc2ccccc2F)s1	Yeast superoxide 61.0
N#CCCN(Cc1cccnc1)C(=S)NC(=O)c1ccccc1	none (no result: HIF activator)
Cc1cc(C)n2c(SCC(=O)Nc3ccc(F)cc3)nnc2n1	none
Cc1cc(=O)[nH]c(N=N/C(=N/Nc2ccc(O)cc2)c2ccccc2)n1	HIF activator 12.0
COc1cc(/C=C2\N=C(c3ccccc3)OC2=O)ccc1OC(C)=O	none
Nn1c(=O)c2ccccc2n2c(SCc3ccc(C(F)(F)F)cc3)nnc12	none
Cc1cc(C)c2c(n1)SCC(=O)N2CC(=O)Nc1ccccc1Cl	none
CC(C)c1nnc(NC(=O)CCC(=O)NC2CC2)s1	HIF activator 17.9
CCOc1ccc2[nH]cc(-c3csc(N)n3)c2c1	none
Cc1ccc(CSc2nnc(CCCCCNC(=O)OC(C)(C)C)o2)cc1	HIF activator 14
COc1cccc(/C=N/NC(=O)CSc2ccccc2C)c1OC	none
O=C1CN(C(=O)CSc2ccccn2)c2ccccc2N1	none (no result: HIF activator)
NC(=O)NC(=O)COC(=O)[C@H](Cc1ccccc1)NC(=O)c1cccs1	none
CC(=O)c1ccc(N2CCN(S(=O)(=O)c3ccc(-c4cc(C)no4)s3)CC2)cc1	none
Cc1cc(C(=O)Nc2sc3c(c2C#N)CCC3)no1	none
CCC(CC)C1=NN2C(=N)/C(=C/c3ccc(OC(=O)c4ccco4)cc3)C(=O)N=C2S1	HDAC3 inhib 32 (no result: HIF activator)
COc1ccc(C2C(C(=O)OCC3CCCO3)=C(C)NC3=C2C(=O)CC(c2ccco2)C3)cc1O (stereo unspecified)	none
CN(C)/C(=N\S(=O)(=O)c1ccccc1)c1ccc(F)cc1	LANA-H2B inh 16
O=C(NC(=S)NCc1ccccc1)c1ccccc1[N+](=O)[O-]	none
COc1ccc2c(c1)c(C(=O)CN1CCc3ccccc3C1)c(C)n2C	HIF activator 44
O=C(O)c1cccc(-n2sc3ccccc3c2=O)c1	HDAC3 inhib inconclusive (no result: HIF activator)
CCCc1ccc(OCc2ccc(C(=O)N3CCSCC3)o2)cc1	none
CCc1ccc(C2CC(=O)N(c3cccc(F)c3)C3=C2C(=O)OC3)cc1 (stereo unspecified)	none
O=[N+]([O-])c1ccc(/C=C/c2ccncc2)cc1	Yeast superoxide 61.5
CC(=O)NCC1(O)CCCC(C)C1 (stereo unspecified)	LANA-H2B inh 19
C=CCN(CC=C)C(=O)c1ccc(OC2CCN(Cc3ccccn3)CC2)cc1	none
CC(=O)c1ccc(NC(=O)CCSCCC(=O)Nc2ccc(C(C)=O)cc2)cc1	none
CC[C@@]1(C(=O)OC)N[C@H](CN(C)C(=O)C2CCCCC2)[C@@H]2C(=O)N(C)C(=O)[C@@H]21	LANA-H2B inh active (no result: HIF activator)
O=C(COC(=O)c1nc(Cl)ccc1Cl)NCc1ccccc1	LANA-H2B inh 14.4
CC(C)(NS(=O)(=O)OCC(Cl)(Cl)Cl)c1ccccc1	LANA-H2B inh 42.7
O=C(CCc1c[nH]c2ccccc12)N1CCN(c2ccc(O)cc2)CC1	none
C/C=C/C(=O)N1CC2(CC(c3cccc(NC(=O)CCCCC)c3)=NO2)C[C@H]1C(N)=O (stereo partly specified)	none (no result: HDAC3 inhib, Yeast superoxide, LANA-H2B inh)
CC(C)c1nnc(NC(=O)CCC(=O)NCc2cccs2)s1	LANA-H2B inh 18.2
Cc1cc(NC(=O)CSc2nnc(-c3ccco3)n2Cc2ccccc2)no1	none
Cc1ccc(C(=O)N(CC(=O)NC2CCCC2)Cc2cccs2)s1	none
CCOC(=O)N1CC(=O)Nc2ccc(Br)cc2C1c1ccccc1 (stereo unspecified)	LANA-H2B inh 106

Screens from PubChem BioAssay.
